Laboratory results reported in PubChem BioAssay AID463190 (Sanford-Burnham Center for Chemical Genomics, 2010).
The whole screen tested about 330,000 compounds, of which about 7,300 (2.2%) were called active.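 How the source made its calls: active means inhibition of at least 40%; inactive means the rest.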 The list comes from a sample in which actives are over-represented; it also holds similar structures and randomly drawn compounds.

assay: growth inhibitors of tim10-1 mutant yeast, primary screen, luminescence, uHTS (AID 463190);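 further: mutant grown at 25 °C; 0% = DMSO wells with yeast and 100% = wells holding no yeast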; conditions: S. cerevisiae tim10-1 ts strain growth, BacTiter-Glo, 24 h; at 20 µM; hits give high values

inhibition, active:
Cn1c(CCCOc2ccc(Cl)cc2Cl)n[nH]c1=S 47.8%
CC(=O)Cc1nsc(NC(=O)c2csc3c2CCCC3)n1 41.9%
Cc1ccc(S(=O)(=O)NC(C(=O)N2CCOCCOCCOCCOCC2)c2ccccc2)cc1 (stereo unspecified) 40.5%
O=C(Nc1ccccc1)c1nnsc1S(=O)(=O)c1ccc(Cl)cc1 87.7%
CCC(C)(C)n1nnnc1CN1CCN(c2nc3ccc(C)cc3cc2C#N)CC1 40.7%
O=C(Nc1cccc(F)c1)NC1CCCCCCC1 45.3%
O=C(/C=C/c1cccs1)c1cc(Cl)ccc1OC(=O)N1CCOCC1 50.2%
Cc1ccc2nc(N(CCN(C)C)C(=O)C3=COCCO3)sc2c1 44.8%
C/C(=N\NC(=S)NCc1ccccc1)C1CCCCC1 42.6%
CCOC(=O)Cc1csc(SCC(=O)NC(C)C23CC4CC(CC(C4)C2)C3)n1 (stereo unspecified) 43.5%
CCOC(=O)C1Cn2c(nc3c(c2=O)C(C)(CC)Cc2ccccc2-3)S1 (stereo unspecified) 40.7%
O=C(CCc1ccc(S(=O)(=O)N2CCOCC2)cc1)Nc1ccc2ccccc2c1 41.9%
COc1ccccc1C(=O)NC(=S)Nc1ccccc1N1CCCCC1 41.9%
COc1ccc(C(=O)Nc2ccc(-n3nncc3C(C)(C)C)cc2)cc1 44%
C/C(=N\NC(=O)CNc1cccc2ccccc12)c1ccc(Br)s1 41.9%
O=S(=O)(Nc1cccc(Oc2ccc(Cl)cc2)n1)c1ccc(F)cc1 43.9%
CCOc1cccc(-c2nn3c(-c4ccccn4)nnc3s2)c1 42%
CCOC(=O)C1Sc2[nH]c(=O)sc2C(c2ccc(Cl)cc2)C1C(=O)OCC (stereo unspecified) 48.6%

inhibition, inactive:
COC(=O)c1ccc(COc2ccc(/C=C/C(=O)c3ccc(OC)c(CSCC(=O)O)c3)cc2OC)cc1 29.5%
Cc1ccnc2nc(C(=O)OCC(=O)N(CC(C)C)CC(C)C)nn12 13.2%
O=C(Nc1c(Cl)cccc1Cl)C1CCC1 18.6%
COc1ccccc1N1CC(C(=O)Nc2ccc(S(=O)(=O)N3CCOCC3)cc2)CC1=O (stereo unspecified) 4.85%
C/C(=N\NC(=S)NCc1ccccc1)c1ccc(Cl)cc1 22.9%
COc1cc2c(cc1OC)C(C(=O)Nc1cc(C)c(OC)c(C)c1)CC(=O)N2 (stereo unspecified) -5.96%
CCCN(C(=O)CSc1nnnn1C)c1c(N)n(Cc2ccccc2)c(=O)[nH]c1=O -2.11%
COc1ccc(OC)c(/C(C)=N\NC(=O)c2cc3cc(Cl)ccc3n2C)c1 14.6%
CC(C)c1ccc(/C=C2\NC(=O)NC2=O)cc1 10.2%
COc1cc(NC(=O)COC(=O)c2ccc([N+](=O)[O-])s2)cc(OC)c1OC 30.9%
CCO[C@H]1OC(C(=O)N2CCN(Cc3ccccc3)CC2)=C[C@@H](c2cn(C(C)=O)c3ccccc23)[C@@H]1CCCO 15%
Cn1nc(C(C)(C)C)c([N+](=O)[O-])c1C(N)=O -18.4%
O=C(O)c1n[nH]nc1-c1ccccc1 -4.76%
CCOC(=O)Cc1csc(NC(=O)CSc2nnc(-c3cccnc3)n2Cc2ccco2)n1 13.4%
CC(=O)c1ccc(NC(=S)NC(=O)CC(C)C)cc1 14.6%
O=C(NCCc1ccco1)c1nn(Cc2ccccc2)c(=O)c2ccccc12 14.5%
COc1ccc(C(=O)Nc2nc(-c3ccc(OC)cc3)c(-c3ccc([N+](=O)[O-])cc3)s2)cc1 14.1%
COC(=O)c1c(-c2cccs2)csc1NC(=O)CSc1ncnc2sc(C)c(C)c12 17.6%
Cn1c(=O)c(C(=O)Nc2ncccn2)c(O)c2ccccc21 25.2%
O=C(CC1NCCc2ccccc21)Nc1cccc(Cl)c1 (stereo unspecified) 34.9%
Cc1nc2ccccn2c1C(=O)NN=C1CCN(C)CC1 1.25%
COCCNC(=O)CSc1nc2c(n1-c1ccccc1)CCCC2 12%
O=[N+]([O-])c1cccc(/C=N/Nc2ncc(Br)cn2)c1 -23.5%
CCC(=O)Nc1nc(C)c(C(=O)Nc2cccc(Cl)c2)s1 2.36%
COc1cc(C(=O)OCC(=O)NC(C)CCc2ccccc2)cc(OC)c1OC (stereo unspecified) 13.5%
O=C(CCNS(=O)(=O)c1ccc(Br)cc1)NCC1CCCO1 (stereo unspecified) 1.09%
O=S(=O)(c1ccc(Cl)cc1)c1nc(-c2ccco2)oc1N1CCCCC1 26.4%
COc1ccc(N2CCN(C(=O)COC(=O)c3cccc(S(=O)(=O)Nc4ccccc4OC)c3)CC2)cc1 19.1%
Cc1cccc(NS(=O)(=O)c2cccc(C(=O)NNC(=O)c3ccccc3O)c2)c1 21.6%
O=C(COC(=O)c1ccncc1)c1ccccc1 22.8%
COc1ccc(Nc2cc(=O)n(-c3ccccc3)c3c2c(=O)n(C)c(=O)n3C)cc1 14.6%
CSc1cc(C)n(-c2ccccc2C)c(=S)c1C(C)=O -13.6%
Cc1ccc(S(=O)(=O)Nc2ccc3ncccc3c2)cc1 18.6%
COc1ccc(-n2cnc3cc(NCc4ccco4)ccc32)cc1 22%
Cc1ccc(NCc2n[nH]c(=S)n2-c2ccccc2)cc1Cl 23%
O=C(CNC(=O)c1ccccc1)Oc1ccc([N+](=O)[O-])cc1 3.17%
CC(=O)Oc1ccc2c(=O)oc(-c3ccc([N+](=O)[O-])cc3)nc2c1 22.6%
OCC[C@H]1C[C@H](O)[C@@H](O)[C@]2(Cc3ccccc3CO2)O1 19%
O=S(=O)(c1ccc(F)cc1)n1ccc(-c2cnc(-c3ccccc3)s2)n1 24.1%
Cc1ccc(S(=O)(=O)N2CCN=C2SCc2c(F)cccc2Cl)cc1 -8.21%
O=C(CCCOc1ccc(Cl)cc1Cl)NNC(=O)C1CCC1 5.85%
CC1CCCCC1NC(=O)COc1ccc(C#N)cc1 (stereo unspecified) -1.06%
O=c1c2ccccc2nc(N/N=C/c2ccccc2)n1O 12.3%
O=S(=O)(c1ccc(Br)cc1)c1nc(-c2ccccc2)oc1N1CCOCC1 19.8%
S=c1[nH]nc(-c2ccncc2)n1/N=C/c1ccccc1Cl 13.5%
CCCCCCC(O)(CCN1CCCCC1)c1ccccc1 (stereo unspecified) 7.54%
O=C1COc2ccc(S(=O)(=O)Nc3ccc(OC(F)(F)F)cc3)cc2N1 18.6%
CCc1ccccc1NC(=O)Cc1cn(C)c2ccccc12 24.8%
COc1ccc(NS(=O)(=O)c2ccc3oc(SCC(N)=O)nc3c2)cc1 6.21%
COc1ccc(CNC(=O)CCn2cccc2)cc1 9.29%
Cn1cccc1/C=N/NC(=O)CNc1cccc2ccccc12 13.6%
Cc1cc(NC(=O)CSc2nc(C(C)C)nc3sc4c(c23)CCC(C)C4)no1 (stereo unspecified) 4.7%
COc1cc(N2C(=O)CC3(CCCC3)CC2=O)cc(OC)c1OC 11.2%
O=C(Nc1ccc(Br)cn1)c1ccc([N+](=O)[O-])cc1Cl 7.02%
O=C(NCc1ccccc1Cl)C1CCCO1 (stereo unspecified) 0.911%
Cc1cc(C)c([N+](=O)[O-])cc1-c1ccc(/C=N/NC(=O)c2nonc2N)o1 -16.4%
O=C(CN1CCN(C2CCCCC2)CC1)Nc1ccccc1N1CCCCC1 -10.4%
CC[C@H](C)C(=O)N[C@H]1CCCN1C(=O)/C=C/c1ccccc1 -0.774%
O=C(Nc1ccncc1)c1ccccc1[N+](=O)[O-] 0.557%
Cc1nn(Cc2ccc(F)cc2)c(C)c1NC(=O)c1cccnc1Cl -0.56%
Cc1ccc(C)c(CN2CCC(CNC(=O)Nc3ccc(C)c(F)c3)CC2)c1 30.5%
CC1(c2nnc(-c3ccncc3)o2)CC(c2cccnc2)=NO1 (stereo unspecified) -5.58%
CSCCC1NC(=O)N(CC(=O)Nc2cccc(S(=O)(=O)N3CCCCCC3)c2)C1=O (stereo unspecified) 10.1%
COc1cc(/C=N/NC(=O)c2ccc(N3CCCC3=O)cc2)ccc1O 13.5%
NS(=O)(=O)c1ccc(NC(=S)NC(=O)c2cccc(Br)c2)cc1 23.9%
Cc1[nH]n(-c2ccccc2)c(=O)c1N=Nc1ccccc1C(=O)N1CCCCC1 22.5%
COC(=O)Cc1ccc(NC(=S)NCc2ccccc2)cc1 21.8%
O=S(=O)(NC1CCCCC1N1CCN(c2ccccc2F)CC1)c1ccccc1 (stereo unspecified) 21.7%
CNC(=S)NNC(=O)c1oc2nc(-c3ccccc3)cc(-c3ccco3)c2c1N 18.1%
Cc1cccc(-n2ncc(Cl)c(Cl)c2=O)c1 -25.8%
CCOC(=O)COn1c(=O)c(-c2ccc(OCC)cc2)[n+]([O-])c2ccccc21 31.6%
COc1cc(/C=N/NC(=O)Cc2ccccc2)cc(OC)c1OC 2.14%
CC1Cc2ccccc2N1CC(=O)Nc1ccc2c(c1)OC(F)(F)O2 (stereo unspecified) 20.8%
O=C1c2cccc(OCC(=O)N3N=C(c4cccs4)CC3c3ccc(F)cc3)c2CCN1Cc1ccccc1 (stereo unspecified) 19.6%
O=C(N/N=C/c1cccc(OCc2ccccc2)c1)c1ccc(Br)o1 27.9%
CC(C)c1nc(SCC(=O)Nc2cccc(C(=O)O)c2)c2c3c(sc2n1)CCCC3 10.1%
O=C(NCCc1ccccc1)C1CCC(Cn2c(=O)c3ccccc3n(Cc3cccnc3)c2=O)CC1 (stereo unspecified) 15.4%
Cc1ccc(C(=O)N/N=C\c2cc(Br)c(Br)o2)cn1 3.87%
